The results in this text go back to PubChem BioAssay AID2060323 (National Center for Advancing Translational Sciences (NCATS), 2025).

Inconclusive results are not listed. Entries that show only a call come without a potency. Active and inactive are the calls of the source. Calls come from the whole dose curve; as a rule, active = well fitted activation curve with a large enough effect; inconclusive = small, poorly fitted or top-dose-only effect; inactive = no such curve, though single readings can be large or run the other way.

Sequence of Cellular tumor antigen p53 (Homo sapiens) (P04637 whole entry, looked up): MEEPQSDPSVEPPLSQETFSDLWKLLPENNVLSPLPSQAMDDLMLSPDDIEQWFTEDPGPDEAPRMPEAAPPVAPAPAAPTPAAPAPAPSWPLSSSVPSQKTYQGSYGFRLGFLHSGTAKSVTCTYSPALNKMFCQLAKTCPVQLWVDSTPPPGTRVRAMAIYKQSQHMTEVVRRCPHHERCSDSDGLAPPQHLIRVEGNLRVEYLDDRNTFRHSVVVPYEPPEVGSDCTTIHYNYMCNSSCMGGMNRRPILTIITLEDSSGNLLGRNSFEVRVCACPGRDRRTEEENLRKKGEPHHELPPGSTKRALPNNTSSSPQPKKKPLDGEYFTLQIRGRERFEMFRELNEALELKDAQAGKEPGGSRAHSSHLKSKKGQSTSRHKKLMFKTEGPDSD

The experiment addresses Cellular tumor antigen p53 (Homo sapiens) (UniProt P04637). As to the kind of experiment: Confirmatory qHTS for small molecule compounds that upregulate eGFP-tagged delta133p53alpha (in C-terminal) cells. Particulars: delta133p53alpha-eGFP (C-terminal) reporter cells, GFP fluorescence upregulation; series mostly up to 57.5 µM. The source says: Assay Development and Screening Technology
National Center for Advancing Translational Sciences (NCATS),
National Institute of Health (NIH), Rockville, Maryland
Cellular senescence (CS) is one of the hallmarks of aging and age-related diseases. Senescent cells are characterized by an irreversible growth arrest, an increase in senescence-associated beta-galactosidase (SA-beta-gal) activity and p16INK4a expression, an activation of the DNA damage response pathways, and the emergence of a senescence-associated secretory phenotype (SASP).
Delta133p53alpha, a human/primate-specific p53 protein isoform, delays or inhibits the induction of CS and SASP in various types of human cells, including progeria-derived fibroblasts, primary normal astrocytes, and CD8+ T lymphocytes. Induction of delta133p53alpha with small molecule compounds may provide therapeutic opportunities for inhibition of senescence/SASP-associated pathologies in progeria syndromes, astrocyte-mediated neuroprotection in neurodegenerative diseases, and possibly prevention and treatment of a wider range of senescence- and aging-associated diseases.
Here we report the development and validation of a cell-based quantitative high throughput screening (qHTS) assay in 1,536-well format. This qHTS assay uses the NCI-H358 cell line with doxycycline-inducible expression of enhanced green fluorescent protein (eGFP)-tagged delta133p53alpha, which allows efficient and highly quantitative measurement of the protein levels.
PROTOCOL TABLE (as described by Inglese J, Shamu CE and Guy RK. 2007)
SEQUENCE No. (e.g., 1, 2, 3, etc.); […] (e.g., Cells, Incubation, Reagent, etc.); VALUE; DESCRIPTION.
1; Cells; 4uL; 800 doxycycline treated cells / well in doxycycline-free media, 1536-well black, clear-bottom low base Aurora microplates.
2; Compounds; 23 nL; Kalypsis pin tool (Wako) equipped with 1536-well pin heads, 5-azacytidine positive control.
3; Incubation; 24 hr; 37C, 5% CO2; 95% relative humidity.
4; Aspiration; 1x; BioTek EL406 washer dispenser (Agilent).
5; Fixing; 3.5% paraformaldehyde, BioTek EL406 washer dispenser (Agilent).
6; Washing; 1x PBS; BioTek EL406 washer dispenser (Agilent).
7; Nuclei staining; 1:1000 dilution of Hoechst 33342 (Thermofisher), BioTek EL406 washer dispenser (Agilent).
8; Incubation; 20 min; in the dark at room temperature.
9; Washing; 2x, 1x PBS (ThermoFisher), BioTek EL406 washer dispenser (Agilent).
10; Reagent; 10 uL; 1x PBS per well, sealed with clear adhesive tape.
11; Detection; Fluorescence, Acumen eX3 laser scanning cytometer (STP Labtech), GFP filters […].
NOTES (numbers refer to sequence numbers above).
1. NCI-H358 cells expressing eGFP-tagged delta133p53alpha were grown in T75 culture flasks and treated with doxycycline for 24h, at 10 ng/ml for eGFP-D133p53a cells (N-terminal cell) and 100 ng/ml for D133p53a-eGFP cells (C-terminal cells). Cells were trypsinized, counted using a Counted 3 Automated Cell Counter (Thermo Fisher), and diluted to a concentration of 200,000 cells/ml. A Multidrop Combi Reagent Dispenser (ThermoFisher) was used to dispense 800 cells/well in […] of doxycycline-free media, into 1536-well black/clear bottom low base plates (AuroraMicroplates).
2. After plating cells, 23 nl of compound library, DMSO vehicle control or positive control (5-azacytidine) were transferred by Pin Tool (Wako). The plate map layout was the same for each plate: (column 1) non-doxycycline treated cells + DMSO vehicle control; (column 2) doxycycline treated cells + DMSO vehicle control baseline; (column 3) doxycycline treated cells + positive control 57.5 uM final concentration 5-azacytidine; (column 4) doxycycline treated cells + serial dilution of 5-azacytidine, 16-point 1:2 titration spanning 1.8 nM to […] final concentration; (columns 5-48) doxycycline treated cells + titration of library compounds.
3. Cells were incubated at 37 °C, 5 % CO2, 95% RH with breathable metal lid for 24h.
4-10. […]
A general note: qHTS replaces the single test concentration by a dilution series.
For the molecule `CCS(=O)(=O)Nc1cccc(C(=C2CCCCC2)c2cnc[nH]2)c1`, the Potency entry is “inactive”.

As for `CCn1cnc2c(Nc3cccc(Cl)c3)nc(N[C@@H]3CCCC[C@@H]3N)nc21`, the Potency is 9.68 µM (active).

As for `CN1C2CCC1CC(OC(c1ccccc1)c1ccccc1N)C2` (centres undefined), the Potency entry was “inactive”.

Regarding `O=C1/C(=C\c2ccccc2)C[C@@]2(O)[C@H]3Cc4ccc(O)c5c4[C@@]2(CCN3CC2CC2)[C@H]1O5`, the Potency was 15.3 µM (active).

As for `CC[C@@]1(O)C(=O)OCc2c1cc1n(c2=O)Cc2cc3ccccc3nc2-1`, the Potency was 1.72 µM (active).

As to `CC(=O)[C@H]1CC[C@H]2[C@@H]3CC[C@H]4C[C@](C)(O)CC[C@]4(C)[C@H]3CC[C@]12C`, the Potency result was “inactive”.

`C[C@]12Cc3cn4c(nc3C=C1CCC1C2CC[C@@]2(C)[C@H]1CC[C@@]2(O)C#N)nc1ccccc14` (some centres undefined): the Potency is 19.3 µM (active).

As for `N[C@H](CCCCCP(=O)(O)O)C(=O)O`, the Potency result is “inactive”.

With `c1ccc2c(c1)[I+]c1ccccc1-2`, the Potency is 19.3 µM (active).

As to `CC1(C(=O)O)C2CCC(O2)C1(C)C(=O)O` (centres undefined), the Potency result is “inactive”.

`Cc1c2ccncc2c(C)c2c1[nH]c1ccccc12`: the Potency was 3.06 µM (active).

In the case of `CP(=O)(O)C1=CCNCC1`, the Potency entry was “inactive”.

With `c1ccc2c(c1)OCC(C1=NCCN1)O2` (centres undefined), the Potency result was “inactive”.

Regarding `CC1=NN=C(c2ccc(N)cc2)c2cc3c(cc2C1)OCO3`, the Potency is 34.3 µM (active).
